HIF activator: HIF pathway transcriptional activation; U2OS HRE-luciferase reporter, luminescence; normalized: DMSO 0%, desferrioxamine 100%; activation, % at 7.5 µM (by protocol); 300,000 tested, 0.32% active; AID 1910;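 active means mean activation of at least 10% of the iron chelator positive control signal, with at least half of replicates also reaching 10%; inconclusive means mean and replicate majority disagree about reaching 10%; inactive means mean and most replicates under 10%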
LANA-H2B inh: blocks KSHV LANA binding to histone H2A/H2B | AID 2629 | 320,000 tested, 0.6% active | cell-free LANA-H2A/H2B peptide, fluorescence polarization | Q9QR71 | inhibition, % (no concentration beside the values); in the data active means inhibition mostly above about 10%, no sharp cut-off; inactive means mostly below about 6.7%
Target sequence (Q9QR71 whole entry, looked up): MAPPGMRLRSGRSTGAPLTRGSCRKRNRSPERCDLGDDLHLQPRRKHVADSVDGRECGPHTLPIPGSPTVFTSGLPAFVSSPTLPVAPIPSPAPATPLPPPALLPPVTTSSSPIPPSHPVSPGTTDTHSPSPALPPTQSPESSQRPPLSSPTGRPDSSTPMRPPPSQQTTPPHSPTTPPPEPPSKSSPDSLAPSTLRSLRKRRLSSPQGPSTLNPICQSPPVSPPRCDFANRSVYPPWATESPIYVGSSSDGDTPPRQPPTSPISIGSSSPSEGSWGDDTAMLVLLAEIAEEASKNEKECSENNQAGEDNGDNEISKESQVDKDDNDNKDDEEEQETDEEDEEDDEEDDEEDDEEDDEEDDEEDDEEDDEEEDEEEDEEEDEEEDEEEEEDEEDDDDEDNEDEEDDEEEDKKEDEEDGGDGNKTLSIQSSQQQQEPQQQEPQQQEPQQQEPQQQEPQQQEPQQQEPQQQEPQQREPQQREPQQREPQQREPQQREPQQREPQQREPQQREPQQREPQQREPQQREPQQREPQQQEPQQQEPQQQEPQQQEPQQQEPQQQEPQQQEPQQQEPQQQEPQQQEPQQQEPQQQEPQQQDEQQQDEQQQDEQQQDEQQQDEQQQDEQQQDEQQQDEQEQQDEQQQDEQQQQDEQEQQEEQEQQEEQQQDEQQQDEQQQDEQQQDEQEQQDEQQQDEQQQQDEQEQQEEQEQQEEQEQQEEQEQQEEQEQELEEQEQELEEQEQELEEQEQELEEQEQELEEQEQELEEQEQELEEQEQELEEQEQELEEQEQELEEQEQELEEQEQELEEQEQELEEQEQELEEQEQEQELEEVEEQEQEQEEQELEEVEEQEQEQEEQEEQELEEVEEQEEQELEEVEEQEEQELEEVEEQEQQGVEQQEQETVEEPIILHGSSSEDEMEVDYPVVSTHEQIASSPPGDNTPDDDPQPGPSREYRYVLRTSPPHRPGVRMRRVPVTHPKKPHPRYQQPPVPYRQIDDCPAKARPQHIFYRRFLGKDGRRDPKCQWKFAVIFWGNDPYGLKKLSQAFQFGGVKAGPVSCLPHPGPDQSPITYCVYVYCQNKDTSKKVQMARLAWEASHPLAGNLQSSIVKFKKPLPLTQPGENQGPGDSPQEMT
HDAC3 inhib: inhibitors of human histone deacetylase 3. O15379. recombinant HDAC3, fluorogenic peptide/trypsin coupled, fluorescence. inhibition, % at 8.3 µM. 320,000 tested, 0.15% active. AID 2718; in the data active means inhibition above about 26%, passing the limit was not always enough; inconclusive means no clear call, values can overlap the other calls
CR mimetic SO: caloric restriction mimetics inhibiting age-related superoxide in yeast; superoxide response (% of plate mean), % at 10 µM; S. cerevisiae aged cells, superoxide DHE fluorescence; active compounds read low; 330,000 tested, 0.18% active;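 active means superoxide response under a set limit, about three screen SD below normal, cut at about 65% in these data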;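 further: yeast aged for seven days with compound at 30 °C before DHE staining; 100% = average MFI of all compound-treated wells on the plate with controls excluded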
Starred values were filed as active, the others as inactive; ? = inconclusive; . = not tested or not shown; + = active, no number; ! = repeats disagree. This is a sample that favours compounds with a hit; in the whole collection about 1.2% have one here.

SMILES | HIF activator | LANA-H2B inh | HDAC3 inhib | CR mimetic SO
Cc1cccc(OCC(O)CN2CCOCC2)c1 (stereo unspecified) | 0 | -3 | -5 | 105
COc1ccc2[nH]c3c(c2c1)CCNC3c1ccc([N+](=O)[O-])o1 (stereo unspecified) | -10 | 21* | 15 | 86
CN(C(=O)COC(=O)C1COc2ccccc2O1)c1c(N)n(Cc2ccccc2)c(=O)[nH]c1=O (stereo unspecified) | 0 | -5 | 1 | 105
Nc1nnc(SCCCOc2ccc(F)cc2)s1 | 0 | 25* | -1 | 68
O=C(NCCN1CCOCC1)c1cc(-c2ccc(F)cc2)on1 | 6 | 182* | -4 | 116
Cc1ccc(-c2nc(N)s[n+]2-c2ccccc2)cc1 | 3 | -13 | 62* | 89
NCCc1cnc[nH]1 | 0 | 22*! | -3 | 107
Cc1ccccc1CN1C(=O)CSc2ccc(C(=O)N3CCOCC3)cc21 | 23* | -7 | 5 | 109
O=C(C[C@H]1C/C=C\CC[C@H](Cc2ccc(F)cc2)C(=O)O[C@H](c2ccccc2)CNC1=O)N[C@H](CO)Cc1ccccc1 | . | + | 2 | 106
COc1ccc(CN2CCNC(=O)C2CC(=O)N(C)CC2CCOCC2)cc1OC (stereo unspecified) | 26* | -2 | -2 | 95
CC1(OC(=O)CCc2ccccc2)C(=O)C=C2C=C(c3ccc(C#N)cc3)N(Cc3ccccc3)C=C2C1=O (stereo unspecified) | -6 | 1 | 1 | 85
CC(C)N(Cc1ccccc1)C(=O)COC(=O)c1cnc(Cl)c(Cl)c1 | . | 0 | 2 | 106
O=C(c1cccc(S(=O)(=O)Nc2ccc(F)cc2)c1)N1CCC1 | . | 3 | 3 | 122
O=C(NNC1=C(C(=O)C(F)(F)F)CCC1)c1ccccc1O | 0 | 3 | 21 | 73
CCOc1ccc(S(=O)(=O)Nc2ccc(F)cc2)c(C)c1C | -1 | -4 | 3 | 70
O=C(NCCCN1CCOCC1)/C(=C/c1cccs1)NC(=O)c1ccccc1 | 0 | 1 | 7 | 104
O=C(O)COc1ccccc1C=NNC(=O)c1ccccc1NS(=O)(=O)c1cccs1 | . | 5 | 2 | 112
CCn1c2ccccc2c2cc(NC(=O)c3cccc([N+](=O)[O-])c3)ccc21 | 0 | 79* | -2 | 127
CC(/C=N/NC(=O)c1n[nH]c2c1CCC2)=C\c1ccccc1 | 6 | -1 | 3 | 115
Cc1ccccc1C1CC(c2ccc(Br)cc2)Nc2nc(N)nn21 (stereo unspecified) | 0 | 17* | 2 | 122
COCCCNC(=S)N(CCCO)Cc1cc2cc3c(cc2[nH]c1=O)OCO3 | 0 | 2 | -13 | 105
Cc1csc(-c2coc3cc(O)cc(C)c3c2=O)n1 | 2 | 8.1* | 12 | 95
Cn1c(=O)[nH]c(=O)c2c1nc(N1CCNCC1)n2Cc1cccc2ccccc12 | -33 | 18* | 3 | 93
CC(=O)NC(c1cccs1)c1cc([N+](=O)[O-])c2cccnc2c1O (stereo unspecified) | 18* | -5 | -7 | 122
CCc1ccc(OC(C)C(=O)Nc2ccc(S(=O)(=O)Nc3nccs3)cc2)cc1 (stereo unspecified) | 0 | 0 | 5 | 83
SMILES | HIF activator | LANA-H2B inh | HDAC3 inhib | CR mimetic SO
Cc1cccc(-n2ncc3c(NC(C)C)ncnc32)c1 | 3 | -4 | -16 | 96
COc1ccccc1C(O)c1nccn1C (stereo unspecified) | 0 | 6 | 4 | 88
CCCOc1c(Cl)cc(C(=O)Nc2ccc3c(c2)OCO3)cc1OCC | 2 | -1 | ? | 89
COc1ccc(-c2nc3cnccn3c2NCc2ccccc2)cc1SC1CCCCC1 | 0 | -5 | 29* | 114
Nc1c(N(Cc2ccco2)C(=O)COc2ccccc2F)c(=O)[nH]c(=O)n1Cc1ccccc1 | . | 1 | 5 | 95
Cc1[nH]c(-c2ccco2)nc1C(=O)O | -1 | 15* | -1 | 107
CCN1CNC(=S)N(CCc2ccccc2)C1 | 0 | 0 | 4 | 90
COc1ccc(NC(=O)CN(C)C(C)C(=O)N2CCCCC2)cc1 (stereo unspecified) | 0 | 6 | -6 | 83
O=C(Cn1cc(C(F)(F)F)ccc1=O)Nc1cc(S(=O)(=O)N2CCOCC2)ccc1Cl | -1 | -2 | -8 | 101
CCc1ccccc1N(C(=O)c1snc(C(N)=O)c1N)C(C(=O)NCC1CCCO1)c1c[nH]c2ccccc12 (stereo unspecified) | -1 | -1 | -1 | 119
CCOc1ccccc1N | . | 23* | 0 | 122
O=C(NCCCO)C(=O)Nc1cc2c3c(c1)CCC(=O)N3CCC2 | 0 | 19* | 2 | 112
c1ccc(Nc2nc(-c3ccccn3)cs2)cc1 | 1 | -1 | -1 | 92
Cc1ccc(-n2nc(C)c3onc(C)c3c2=O)cc1 | 0 | 28* | 2 | 101
COc1ccc(C(=O)N/N=C/c2ccc(OC(=O)c3cccs3)cc2)cc1 | 0 | -4 | -2 | 93
CC1C2CC(C(CN(C)C)/C2=N/O)C1(C)C (stereo unspecified) | 0 | 66* | 2 | 77
CCOC(=O)c1cnc2ccccc2c1NCc1ccco1 | 0 | -14 | -2 | 93
C[C@H](CO)N1C[C@H](C)[C@@H](CN(C)C(=O)Nc2ccc(C(F)(F)F)cc2)Oc2c(NC(=O)NC3CCCCC3)cccc2C1=O | . | -3 | 17 | 102
CC(=O)Nc1ccc(S(=O)(=O)Nc2nccs2)cc1 | 0 | 4 | -1 | 99
COc1ccccc1C1C(C#N)=C(N)Oc2c1oc(CO)cc2=O (stereo unspecified) | 0 | 12* | 13 | 103
Cc1cc(C)nc(-n2ncc(C#N)c2N)n1 | 0 | 11* | -4 | 102
Cn1cnc2c(N3CCCCC3)nccc21 | 0 | 6 | -1 | 104
Cc1noc(C)c1C(=O)N1CCCC(Nc2ccc(C(C)C)cc2)C1 (stereo unspecified) | 0 | 21* | 0 | 89
COc1ccc2nc(Nc3sc4c(c3C(N)=O)CCCC4)sc2c1 | . | 2 | 2 | 99
O=C(NC1CCCCC1)c1cc([N+](=O)[O-])ccc1N1CCCC1 | 2 | 1 | 0 | 96
SMILES | HIF activator | LANA-H2B inh | HDAC3 inhib | CR mimetic SO
COc1ccc(C2C(C(=O)N3CCN(C)CC3)c3cc(OC)c(OC)cc3C(=O)N2C)cc1 (stereo unspecified) | 0 | + | 7 | 89
O=C(Cn1cnc2cc(Cl)ccc2c1=O)Nc1ccc2c(c1)OCO2 | 0 | 3 | -4 | 98
O=C(O)CP(=O)(O)O | 0 | 7.2* | -11 | 96
Nc1ccccc1C(=O)NCCN1CCNC1=O | 0 | 1 | . | 116
CC(=O)N1CCCc2cc(S(=O)(=O)NCCC3=CCCCC3)ccc21 | -1 | -7 | 4 | 81
CCCN(CC(=O)Nc1ccccc1OC)C(=O)CCNC(=O)c1ccccc1OC | 0 | 41* | -7 | 99
